Compound activity (PubChem)
NPC1 prom act: qHTS Assay for NPC1 Promoter Activators; Huh7 NPC1 promoter luciferase reporter, 24 h; Potency, µM (highest dose often 9.22 µM), inactives show at the top dose activation, actives largely listed as activators; actives 2.4% (n = 320,000); AID 485313, 2010; note: % of control where 0% means no effect; nearly all actives have a fitted effect of over 60% in size
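Quantitative HTS used a cell-based reporter: Huh7 cells stably bearing the NPC1 promoter upstream of luciferase were treated with compounds for 24 h, and promoter activation was read as luminescence.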
Rab9 prom act: qHTS Assay for Rab9 Promoter Activators | Huh7 Rab9 promoter-luciferase reporter, luminescence, 24 h | Potency, µM (highest dose often 9.22 µM), for inactives: at the highest dose activation, negative = inhibition, hits mostly activators | actives 2.8% (n = 320,000) | AID 485297, 2010; note: % of control where 0% means no effect; nearly all actives have a fitted effect of over 60% in size
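Luciferase signal after 10 min detection reagent at ambient indicates Rab9 promoter upregulation; stably transfected Huh7 cells were treated 24 h with compound in DMSO at 37 °C, 5% CO2.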
SMN2 splice enh: qHTS Assay for Enhancers of SMN2 Splice Variant Expression. HEK293 SMN2-luciferase splicing reporter, luminescence, 30-36 h. Potency, µM (highest dose often 46.1 µM), for the others: at the top dose activity change, positive = activation, usual class: activators. actives 2.8% (n = 210,000). AID 1458, 2008; note: % of control where 0% means no effect; nearly all actives have a fitted effect of over 55% in size
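HEK293 cells carry an SMN2 minigene-luciferase reporter in which exon 7 inclusion puts luciferase in frame. Cells were seeded at 2000 cells/well, attached for 10-12 hours, then exposed to compounds for 30-36 hours at 37C before ONE-Glo luminescence.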
FLuc modulator: qHTS profiling assay for firefly luciferase inhibitor/activator using purifed enzyme and Km concentrations of substrates (counterscreen for miR-21 project) | purified FLuc, Km substrates, luminescence inhibition | Potency, µM (series often up to 57.5 µM), for the others: top-dose activity change, negative = inhibition, usual class: inhibitors | Luciferin 4-monooxygenase (Photinus pyralis), P08659 | actives 6.9% (n = 360,000);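 note: plate controls were vehicle for no effect and reference inhibitor for full effect; nearly all actives have a fitted effect of over 55% in size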
Target sequence (P08659 whole entry, looked up): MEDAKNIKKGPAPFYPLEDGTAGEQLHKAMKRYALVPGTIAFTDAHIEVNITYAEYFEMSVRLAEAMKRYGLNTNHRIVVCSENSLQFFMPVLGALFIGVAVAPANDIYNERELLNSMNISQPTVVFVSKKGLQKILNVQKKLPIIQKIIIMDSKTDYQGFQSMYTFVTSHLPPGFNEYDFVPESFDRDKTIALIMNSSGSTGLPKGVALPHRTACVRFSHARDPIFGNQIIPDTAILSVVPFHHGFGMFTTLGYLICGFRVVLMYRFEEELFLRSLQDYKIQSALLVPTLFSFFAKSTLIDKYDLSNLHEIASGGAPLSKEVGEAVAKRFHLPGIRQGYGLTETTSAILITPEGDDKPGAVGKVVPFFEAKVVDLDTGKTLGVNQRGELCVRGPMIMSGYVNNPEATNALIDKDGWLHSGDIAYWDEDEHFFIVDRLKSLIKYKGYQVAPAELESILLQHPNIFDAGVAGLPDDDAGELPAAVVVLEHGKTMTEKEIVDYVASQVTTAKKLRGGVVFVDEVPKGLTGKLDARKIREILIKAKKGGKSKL
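Purified P. pyralis luciferase (10nM final) with 10uM D-luciferin and 10uM ATP (Km levels) in 50mM Tris acetate pH 7.5, 10mM Mg acetate, 0.01% Tween-20, 0.05% BSA; qHTS 6-point titration, ~60 µM downward; luminescence read.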
ELG1 repair inh: qHTS screen for small molecules that inhibit ELG1-dependent DNA repair in human embryonic kidney (HEK293T) cells expressing luciferase-tagged ELG1; HEK293T ELG1-luciferase reporter, luminescence, 16 h; DNA damage induced by 5-fluorouridine; Potency, µM (highest dose often 46.1 µM), without a hit: top-dose activity change, negative = inhibition, hits mostly inhibitors; actives 2.3% (n = 330,000); AID 504467, 2011; note: % is set by controls: 0 for no effect and ±100 for the full control effect; nearly all actives have a fitted effect of over 55% in size
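Cells (2,000 per well) received 5-fluorouridine plus test compound or DMSO and were incubated 16 hr at 37 °C, 5% CO2. Luciferase activity was read by luminescence 30 min after ONE-Glo addition; signal suppression marked inhibition of damage-induced ELG1 function.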
ELG1 genotoxic: qHTS screen for small molecules that induce genotoxicity in human embryonic kidney (HEK293T) cells expressing luciferase-tagged ELG1 | HEK293T ELG1-luciferase reporter, luminescence, 16 h | Potency, µM (titrated, usually from 46 µM), for the others: at the top dose activity change, positive = activation, actives largely listed as activators | actives 1.3% (n = 330,000) | AID 504466, 2011; note: % of control where 0% means no effect; nearly all actives have a fitted effect of over 60% in size
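Genotoxicity was scored as increased ELG1-luciferase reporter signal, measured by ONE-Glo luminescence (30 min, room temperature). Compound or vehicle exposure of the HEK293T reporter cells lasted 16 hr at 37°C.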
The depositor's hits bear a star; ? = inconclusive; / = not tested or not shown; [ ] = another dose, or the depositor's remark. Compounds with a hit are over-represented: about 9.2% of the library has one in this group of screens. Calls come from the whole dose curve; as a rule, active = well fitted curve in the direction sought with a large enough effect; inconclusive = small, poorly fitted or top-dose-only effect, or another doubt; inactive = no such curve, though single readings can be large; an effect the other way counts as inactive or inconclusive. Potency is the fitted concentration of half-maximal effect.

SMILES | NPC1 prom act | Rab9 prom act | SMN2 splice enh | FLuc modulator | ELG1 repair inh | ELG1 genotoxic
COc1cc(C(CC(=O)Nc2ccccn2)N2Cc3ccccc3C2=O)cc(OC)c1OC (stereo unspecified) | -1% | -4% | / | 1% | -22% | 3%
C/C(=N/NC(=O)c1ccc(C)s1)c1cccnc1 | 26% | ? | / | 19µM* | ? | ?
Cc1cc(C(=O)N/N=C\c2cc(C(C)(C)C)c(O)c(C(C)(C)C)c2)n[nH]1 | -3% | 0% | / | 1% | -19% | -39%
CCN1CCN(c2ccc(N3CCN(S(=O)(=O)c4ccc(C)c([N+](=O)[O-])c4)CC3)nn2)CC1 | 0% | -1% | / | -1% | 3% | -2%
CN(c1ccc(C(=O)Nc2ccc3c(c2)OCO3)cc1)S(C)(=O)=O | 2.8µM* | 4µM* | / | 12µM* | ? | 15%
COc1ccc(Cc2nc3ccc(C(=O)NCCc4ccc(Cl)cc4)cc3o2)cc1 | / | / | / | 3% | / | /
CCS(=O)(=O)c1ccc(-c2cccc(NC(=O)COc3ccc(Cl)cc3)c2)nn1 | -2% | -3% | / | ? | 20% | 3%
CCCOc1ccc(-c2nnn(CC(=O)OCC)n2)cc1 | 12% | 2% | -15% | ? | 7% | 1%
COc1cccc(CNCCCSc2nnnn2C)c1OC | / | / | / | -1% | / | /
O=C(Nc1ccc2oc(-c3cccc(F)c3)nc2c1)c1ccccc1F | ? | ? | -3% | -14% | ? | 21µM*
O=C(CCc1nnc2n(Cc3ccccc3Cl)c(=O)c3ccccc3n12)Nc1ccc(F)cc1 | / | / | 2% | -1% | / | /
CCCCCCCCCCCCCCCCn1cc[n+](CC(C)=O)c1 | -14% | -12% | -11% | 0% | 0% | -15%
Cc1ccc2c(Cl)c(C(=O)N/N=C/c3cccn3C)sc2c1 | 15% | ? | 13µM* | ? | ? | ?
O=C(NC(=O)c1ccccc1O)c1ccc2c(c1)CCO2 | 1.4µM* | ? | / | 1.2µM* | ? | ?
O=C(NCc1ccco1)c1cnn2c(C(F)(F)F)cc(-c3ccccc3)nc12 | 0% | -2% | -6% | -1% | ? | -1%
Cc1cccn2c(=O)c3cc(C#N)c(=NC(=O)c4cccs4)n(CCCOC(C)C)c3nc12 | -1% | 3% | / | 1% | 0% | -6%
O=C(NC1CCSc2ccccc21)c1ccccc1Br (stereo unspecified) | ? | 29% | / | 17µM* | ? | -4%
Cc1ccc(/C=N/Nc2nnc(Cc3ccccc3)c(=O)[nH]2)o1 | -4% | -4% | 5% | 1% | 0% | 3%
Cn1c(N)c(C(=O)COC(=O)C2CC(=O)N(Cc3ccccc3)C2)c(=O)n(C)c1=O (stereo unspecified) | -2% | -2% | 6% | -7% | -18% | -3%
CCOC(=O)C(=CNc1ccc(C(F)(F)F)cc1Cl)C(=O)OCC | 2% | 3% | / | 13µM* | 0% | -1%
CCOC(=O)N1CCC(NC(=O)CCc2nc(-c3ccc(C)cc3)no2)CC1 | 5% | 11% | -11% | -9% | 13µM* | -13%
CC1CN(CC(O)COC(c2ccc(Cl)cc2)c2ccc(Cl)cc2)CC(C)O1 (stereo unspecified) | 3% | -3% | -34% | -8% | 18µM* | -2%
Cc1ccc(NC(=S)NC(=O)c2sc3ccccc3c2Cl)c(C(=O)O)c1 | 1% | -2% | 9% | 27µM* | ? | 0%
Cc1cnc(NC(=O)COc2ccccc2Cl)s1 | 0.1µM* | 0.25µM* | 0.79µM* | 0.27µM* | ? | ?
CC(C)c1ccc(NC(=O)CSc2ncnc3c2sc2ccccc23)cc1 | / | / | / | -3% | / | /
SMILES | NPC1 prom act | Rab9 prom act | SMN2 splice enh | FLuc modulator | ELG1 repair inh | ELG1 genotoxic
COc1cc(C(O)c2nc3ccccc3n2C(C)C)cc(OC)c1OC (stereo unspecified) | 2% | -16% | / | -3% | -17% | 1%
Nc1ccc(C(=O)OCC(=O)Nc2cc([N+](=O)[O-])ccc2F)cc1 | 5% | -1% | 5% | -3% | -20% | 1%
COc1ccccc1CN(C(=O)CNC(=O)c1ccco1)C(C(=O)NCC1CCCO1)c1ccccc1 (stereo unspecified) | -3% | -3% | / | 1% | ? | -15%
CCn1cc(C(=O)N2CCN(c3ccccc3OC)CC2)c(=O)c2cc(S(=O)(=O)N3CCC(C)CC3)ccc21 | / | / | 3% | -13% | / | /
CCOC(=O)c1cc(-c2ccccc2)sc1NC(=O)C(C)C | 1% | -2% | -10% | -1% | -25% | -4%
CN1CCN(NC(=S)NC2CCCCC2)CC1 | 1% | -1% | 5% | 1% | 18% | 1%
CC(=O)Oc1ccc(-c2csc(Nc3ccc(Cl)cn3)n2)cc1 | ? | ? | / | -19% | ? | ?
O=C(COC(=O)Cc1cccs1)NCC(=O)Nc1ccc(F)cc1 | 0% | -4% | / | -1% | 9% | 4%
CCC(C)NC(=O)c1cn(CC)c2cc(N3CCN(C(=O)c4ccco4)CC3)c(F)cc2c1=O (stereo unspecified) | -8% | -2% | / | -3% | 21µM* | -12%
c1ccc(-c2onc(-c3ccco3)c2-c2ccc3[nH]ccc3c2)cc1 | -1% | 4% | / | 19µM* | 12% | -2%
Cc1ccc(S(=O)(=O)Nc2cc3c(cc2NCc2ccccc2)n(C)c(=O)n3C)cc1 | / | / | 14µM* | ? | / | /
CC(C)(C)c1ccc(-c2noc(CCC(N)=O)n2)cc1 | -26% | -32% | -43% | 6µM* | ? | -11%
O=C(Nc1cccc(Br)c1)c1ccc(Cl)c(S(=O)(=O)N2CCOCC2)c1 | -20% | -31% | -57% | -17% | 16µM* | -24%
Cc1c(C)n(Cc2ccccc2)c2ccc(C(=O)OCCN(C)C)cc12 | 1% | -12% | / | 21µM* | 12% | 1%
CSc1ccc(CNC(=O)Cc2ccc(NC(=O)C3=C(C)OCCS3)cc2)cc1 | -1% | ? | / | 1.3µM* | ? | 13µM*
Cc1nc(-c2ccc(NC(=O)CC(C)C)cc2)cs1 | 2.8µM* | 3.2µM* | 11µM* | 7.6µM* | ? | ?
CCCS(=O)(=O)Nc1cccc(-c2cn3ccc(C)cc3n2)c1 | / | / | 13µM* | 12µM* | / | /
COc1cc(C(=O)Nc2cccc(-c3nc4cc(C)ccc4o3)c2)cc(OC)c1OC | 18% | 20% | -10% | 1.7µM* | 15µM* | -4%
